Screens as filed in PubChem BioAssay.
Hits are enriched below; roughly 15% of the tested compounds scored in any of these assays.
TDP1 cell noCPT = qHTS for Inhibitors of human tyrosyl-DNA phosphodiesterase 1 (TDP1): qHTS in cells in absence of CPT; DT40 Tdp1-/- hTDP1 cells, no CPT, ATP luminescence, 48 h; actives 15% (n = 420,000); Potency, µM (top dose mostly 46.2 µM), inactives show at the top dose activity change, negative = growth inhibition, most hits filed as inhibitors; also: nearly all actives have a fitted effect of over 55% in size
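Cells were dispensed at 400 per well, compounds added by pin tool, plates incubated ≥48 hr at 37 °C, then CellTiter-Glo added for 30 min at room temperature before luminescence reading. Line: DT40 Tdp1-/- complemented with hTDP1; camptothecin omitted.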
ELG1 DNA repair = qHTS screen for small molecules that inhibit ELG1-dependent DNA repair in human embryonic kidney (HEK293T) cells expressing luciferase-tagged ELG1. HEK293T ELG1-luciferase reporter, luminescence, 16 h; DNA damage induced by 5-fluorouridine. Potency, µM (doses to about 46.1 µM), for inactives: at the top dose activity change, negative = inhibition, actives largely listed as inhibitors. actives 2.3% (n = 330,000); also: nearly all actives have a fitted effect of over 55% in size
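Cells (2,000 per well) received 5-fluorouridine plus test compound or DMSO and were incubated 16 hr at 37 °C, 5% CO2. Luciferase activity was read by luminescence 30 min after ONE-Glo addition; signal suppression marked inhibition of damage-induced ELG1 function.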
12-LOX inh = Primary qHTS assay for inhibitors of human arachidonate 12S-lipoxygenase (ALOX12): Round 2; purified 12hLO, xylenol orange hydroperoxide absorbance; Polyunsaturated fatty acid lipoxygenase ALOX12 (Homo sapiens), P18054; Potency, µM (titrated, usually from 108 µM), inactives show top-dose activity change, negative = inhibition, usual class: inhibitors; actives 1.1% (n = 580,000)
Target sequence (P18054 whole entry, looked up): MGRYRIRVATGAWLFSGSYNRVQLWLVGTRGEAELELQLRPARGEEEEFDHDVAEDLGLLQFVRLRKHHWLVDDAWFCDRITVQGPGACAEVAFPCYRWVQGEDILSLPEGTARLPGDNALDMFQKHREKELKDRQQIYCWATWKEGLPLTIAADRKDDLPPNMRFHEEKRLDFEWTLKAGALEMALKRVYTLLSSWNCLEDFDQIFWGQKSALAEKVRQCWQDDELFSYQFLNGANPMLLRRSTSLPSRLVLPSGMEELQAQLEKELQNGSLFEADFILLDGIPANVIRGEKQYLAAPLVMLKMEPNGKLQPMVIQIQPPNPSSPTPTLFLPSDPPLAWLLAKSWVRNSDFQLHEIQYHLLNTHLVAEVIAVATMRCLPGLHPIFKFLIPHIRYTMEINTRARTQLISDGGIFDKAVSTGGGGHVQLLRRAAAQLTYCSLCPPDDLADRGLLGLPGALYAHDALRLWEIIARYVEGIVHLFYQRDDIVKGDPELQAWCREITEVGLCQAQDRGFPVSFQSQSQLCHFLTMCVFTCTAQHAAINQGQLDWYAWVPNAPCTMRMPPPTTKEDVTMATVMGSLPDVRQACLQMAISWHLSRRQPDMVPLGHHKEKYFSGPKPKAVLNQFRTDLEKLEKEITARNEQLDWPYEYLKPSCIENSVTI
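Purified human 12hLO at 150 nM in 25 mM Hepes, 0.01% Triton X-100, pH 7.0, preincubated 15 min at room temperature with compound. Reaction started with 40 uM arachidonic acid, 30 min at room temperature. Hydroperoxide measured by Fe-xylenol orange, 573/405 nm absorbance ratio.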
DT40 TDP1 CPT = qHTS for Inhibitors of human tyrosyl-DNA phosphodiesterase 1 (TDP1): qHTS in cells in presence of CPT; Potency, µM (top dose mostly 46.2 µM), without a hit: top-dose activity change, negative = growth inhibition, hits mostly inhibitors; chicken DT40 Tdp1-/-;hTDP1 cells + 20 nM CPT, ATP luminescence, 48 h; actives 12% (n = 420,000); AID 686979, 2013; also: nearly all actives have a fitted effect of over 55% in size
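Chicken DT40 Tdp1-/- cells complemented with human TDP1, 400 cells/well, exposed to compounds plus 20 nM camptothecin for at least 48 h at 37 C; viability read as ATP content by CellTiter-Glo luminescence.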
RORgamma inh = qHTS for inhibitors of ROR gamma transcriptional activity. actives 5.4% (n = 310,000). AID 2551, 2010. Potency, µM (titrated, usually from 53.6 µM), without a hit: at the top dose activity change, negative = inhibition, most hits filed as inhibitors. Drosophila S2 Gal4-RORgamma UAS-luciferase reporter, 20 h. Nuclear receptor ROR-gamma (Mus musculus), P51450; also: nearly all actives have a fitted effect of over 60% in size
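Read-out: Photinus luciferase luminescence; inhibitors lower reporter signal. Insect Schneider cells with Gal4-ROR gamma fusion under metallothionein promoter, UAS reporter; 700 uM final copper sulfate induction, 20 hr, ambient temperature.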
VP16 counter = VP16 counterscreen qHTS for inhibitors of ROR gamma transcriptional activity; Drosophila S2 Gal4-VP16 UAS-luciferase, luminescence, 20 h; Potency, µM (titrated, usually from 53.6 µM), inactives show at the top dose activity, negative = inhibition, actives largely listed as inhibitors; actives 3.5% (n = 310,000);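 also: Gal4-VP16 expression switched on by copper sulfate through the metallothionein promoter; nearly all actives have a fitted effect of over 50% in size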
Starred values were filed as active, the others as inactive; i = inactive; ? = inconclusive; . = no result shown; [ ] = remark or other dose. Calls follow the shape of the dose curve; as a rule, active = well fitted curve in the direction sought with a large enough effect; inconclusive = small, poorly fitted or top-dose-only effect, or another doubt; inactive = no such curve, though single readings can be large; an effect the other way counts as inactive or inconclusive. % is scaled to controls: 0 for no effect and ±100 for the full control effect; potency is read from the fitted curve at half-maximal effect.

SMILES	TDP1 cell noCPT	ELG1 DNA repair	12-LOX inh	DT40 TDP1 CPT	RORgamma inh	VP16 counter
Cc1[nH]c2ccccc2c1/C=C/C(=O)c1ccccc1	?	?	-10%	?	?	1%
CCOc1ccc(-c2nc(S(=O)(=O)c3ccccc3)c(NC)o2)cc1	0%	0%	0%	14%	-3%	0%
COc1ccccc1C1=NOC(C(=O)NC(C)(C)C)C1 (configuration not stated)	.	.	-4%	.	.	.
Cc1ccc(NC(=O)C2N(C(C)C)C(=O)C23CCCCC3)cc1 (configuration not stated)	.	.	14%	.	.	.
O=C(Oc1c(Cl)cc(Cl)c2cccnc12)N1CCCCC1	-29%	?	?	-30%	21%	-1%
CC(C)c1ccc(CC(=O)N2CCCc3ncc(C(=O)NCc4ccc(F)cc4)cc32)cc1	.	.	-7%	.	.	.
O=C(Cn1nc(-c2ccco2)ccc1=O)Nc1ccccc1	.	.	-19%	.	.	.
Cc1nc(-c2ccc(C(F)(F)F)cc2)sc1C(=O)NN	?	?	i	?	4.5µM*	3.5µM*
CC(=NNC(=S)Nc1ccccc1Cl)c1ccccn1	0.15µM*	.	?	0.013µM*	.	.
CSc1nsc(SCC(=O)NCc2ccc(F)cc2)n1	.	.	8%	.	.	.
CSc1ncc(C(=O)N2CCN(c3ccc(F)cc3)CC2)c(C)n1	-25%	.	-12%	-28%	.	.
CCOC(=O)C1=C(C)OC(n2cccc2)=C(C#N)C1c1cc(OC)c(OC)c(OC)c1 (configuration not stated)	.	.	-1%	.	.	.
Cc1csc2nc(CNS(=O)(=O)c3ccc4c(c3)CCCC4)cn12	9.2µM*	-12%	28%	?	3%	-9%
CCOC(=O)C1=C(C)n2c(s/c(=C3\C(=O)Nc4ccccc43)c2=O)=NC1c1ccc(OC)cc1 (configuration not stated)	21µM*	-2%	-7%	?	-12%	-14%
COc1ccc(Br)cc1CN(C)C(C)C(=O)Nc1cc([N+](=O)[O-])ccc1OC (configuration not stated)	23µM*	?	-2%	?	21%	-20%
Cc1ccccc1C(=O)O/N=C(\N)Cc1cccs1	-22%	?	i	?	7.9µM*	?
CC(O)C1CCC2C3CC[C@H]4CC(O)CCC4(C)C3CC3(OCCO3)C12C (some centres not stated)	21µM*	-7%	-20%	-29%	-12%	-5%
Cc1ccc(-c2nc3n(n2)C(c2ccccc2C)C=C(c2ccc(Cl)cc2)N3)cc1 (configuration not stated)	23µM*	.	-10%	?	.	.
Cc1nn(-c2ccccc2)c(C)c1/C=N/NC(=O)CSc1nnc(-c2ccccc2)n1-c1ccc(Cl)cc1	26µM*	?	-3%	?	-1%	-19%
CCC(=O)Nc1sc2c(c1C#N)CCC(C(C)(C)CC)C2 (configuration not stated)	.	.	10%	.	.	.
CC[C@H]1c2[nH]c3ccc(C(C)C)cc3c2[C@@H]2CCN3C(=O)CCC[C@H]1[C@H]23	10µM*	.	?	10µM*	.	.
Cc1ccc(C)c(N2CCN(C(=O)CCn3c(=O)[nH]c4ccccc4c3=O)CC2)c1	12µM*	.	?	16µM*	.	.
COc1ccc(C2Cn3nnc(C(=O)NC4CCCCCC4)c3CO2)cc1 (configuration not stated)	.	.	34%	.	.	.
O=C(CSc1nc(-c2cccs2)cc(C(F)(F)F)n1)Nc1cc(OCC(F)(F)C(F)F)cc([N+](=O)[O-])c1	12µM*	?	-1%	8.2µM*	26%	-28%
Cn1c(-c2ccc(F)cc2)cnc1NCc1cccc(F)c1	18µM*	21%	?	?	-51%	4%
SMILES	TDP1 cell noCPT	ELG1 DNA repair	12-LOX inh	DT40 TDP1 CPT	RORgamma inh	VP16 counter
COc1ccccc1N1CCN(c2ncccc2CNC(=O)C2CCCO2)CC1 (configuration not stated)	.	.	-2%	.	.	.
Cc1ccc(C(=O)N2CCOCC2)cc1[N+](=O)[O-]	-4%	-2%	?	-10%	1%	1%
CN1CCN(c2cc(-c3cc(O)c4ncccc4c3)ccn2)CC1	.	?	-12%	.	.	.
N=c1n(CCN2CCOCC2)c2ccccc2n1CC(=O)c1cccc([N+](=O)[O-])c1	23µM*	?	0%	16µM*	18%	2%
Cc1ccccc1CN1C(=O)c2ccccc2Sc2ccc(C(=O)NCc3cccs3)cc21	23µM*	.	-24%	23µM*	.	.
O=C(c1ccoc1)N1CCC2(CC1)CN(Cc1ccccc1)CC2CO (configuration not stated)	.	.	27%	.	.	.
Cc1ccc(N(CC(=O)NCCSCc2ccco2)S(=O)(=O)c2ccc(F)cc2)cc1	23µM*	10%	-10%	26µM*	?	8%
CCn1c(SC(C)C(=O)NCC2CCCO2)nc2scc(-c3ccccc3)c2c1=O (configuration not stated)	?	?	5%	18µM*	.	.
O=C(NCCN1CCC(n2c(=O)[nH]c3ccccc32)CC1)c1cccc(F)c1	-23%	.	45µM*	-29%	.	.
C[C@H](CO)N1C[C@H](C)[C@@H](CN(C)S(=O)(=O)c2ccccc2F)Oc2ncc(C#Cc3cccnc3)cc2C1=O	15µM*	.	?	?	.	.
